Results: PubChem BioAssay (Tox21)
Records with an inconclusive call do not appear. Where a call stands in place of a potency, no number is given. Active and inactive are the calls of the source. Unless noted, calls come from the whole dose curve.

Columns and labels:
[1] = target: Gonadotropin-releasing hormone receptor (Homo sapiens) (UniProt P30968); test: Human gonadotropin-releasing hormone receptor (GnRHR) small molecule agonists, calcium flux assay in GnRHR-HEK293 cells (AID 1920063); note: nearly all actives have a fitted effect of over 35% in size
Summary of the method: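 GnRHR-HEK293, 1500 cells/well, 18 h 37 C/5% CO2; Ca dye 1 h 37 C; cpd pinned (DMSO), agonist mode; kinetic FL 480/540, 3 min, 1 s reads; 15 conc, n=3.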

[2] = target: KiSS-1 receptor (Homo sapiens) (UniProt Q969F8); test: Human kisspeptin (KISS1R) small molecule agonists, calcium flux assay in KISS1R-HEK293 cells (AID 1920064; active = well fitted activation curve with a large enough effect in the repeat runs)
Summary of the method: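 Stable human KISS1R HEK293 line; 18 h plating, 37 C/5% CO2; calcium dye 1 h 37 C; compound pin transfer; kinetic fluorescence Ex/Em 480/540, 3 min.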

[3] = G protein-coupled receptor (GPCR) small molecule agonists, calcium flux assay: HEK293 wild type cell line counter screen (AID 1920065)
Summary of the method: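 Kinetic fluorescence at Ex/Em 480/540, recorded every second over 3 min, served as the read-out after compound addition. Each compound was tested at 15 concentrations in triplicate on cells pre-loaded with calcium dye for 1 h.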

[4] = p53 small molecule agonists, cell-based qHTS assay with human liver microsomes (AID 1963577)
Summary of the method: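 p53RE-bla reporter cells were pre-incubated 5 h at 37 C, then treated with compounds plus human liver microsomes (0.5 mg/mL final) and NADPH (0.5 mg/mL final) for 16 h at 37 C. Beta-lactamase activity was read by LiveBLAzer fluorescence after 2 h at room temperature.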

[5] = p53 small molecule agonists, cell-based qHTS assay with rat liver microsomes (AID 1963578)
Summary of the method: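 p53RE-bla cells were exposed to compounds together with rat liver microsomes (0.5 mg/mL final) and NADPH (0.5 mg/mL final) for 16 h at 37 C, then read by LiveBLAzer beta-lactamase fluorescence after 2 h at room temperature.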

[6] = p53 small molecule agonists, cell-based qHTS assay with human liver microsomes: qHTS cell viability counter screen (AID 1963579); note: nearly all actives have a fitted effect of over 45% in size
Summary of the method: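 p53RE-bla cells (4,000/well) were pre-incubated 5 h at 37 C, then given compounds in DMSO plus human liver microsomes (0.5 mg/mL final) and NADPH (0.5 mg/mL final) for 16 h at 37 C. Viability was read by CellTiter-Glo luminescence.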

[7] = p53 small molecule agonists, cell-based qHTS assay with rat liver microsomes: qHTS cell viability counter screen (AID 1963580); note: nearly all actives have a fitted effect of over 45% in size
Summary of the method: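 In HCT-116 cells carrying a p53 response element-bla reporter, compounds were metabolically activated in situ by rat liver microsomes with NADPH over 16 h. Cell ATP content then served as the cytotoxicity measure.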

[8] = p53 small molecule agonists, cell-based qHTS assay: qHTS cell viability counter screen (AID 1963581); note: nearly all actives have a fitted effect of over 45% in size
Summary of the method: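 HCT-116 p53RE-bla cells, 4,000/well, plated 5 h before compound pin transfer; 16 h at 37 C; bla substrate 2 h RT; then CellTiter-Glo, 30 min RT, luminescence.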

[9] = p53 small molecule agonists, cell-based qHTS assay (AID 1963582; active = well fitted activation curve with a large enough effect in the signal ratio in the repeat runs, not every such curve was filed as active; the % refers to the signal ratio)
Summary of the method: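 Reporter line: p53RE-bla. Pre-incubation 5 h, 37 C, 5% CO2; compound (DMSO, pin tool) 16 h, 37 C; B/G FRET substrate 2 h RT; fluorescence intensity read.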

[10] = target: 5-hydroxytryptamine receptor 2A (Homo sapiens) (UniProt P28223); test: 5-hydroxytryptamine receptor 2A (HTR2A) small molecule antagonists, cell-based qHTS assay (AID 1963586); note: nearly all actives have a fitted effect of over 45% in size; note: potency is the fitted concentration of half-maximal effect
Summary of the method: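 Antagonist-mode intracellular calcium assay: DOI (4 nM) added after 5 min compound pre-incubation at room temperature to dye-loaded HTR2A-CHO cells. Fluorescence followed for 3 min, sampled every second.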

[11] = target: 5-hydroxytryptamine receptor 2A (Homo sapiens) (UniProt P28223); test: 5-hydroxytryptamine receptor 2A (HTR2A) small molecule agonists, cell-based qHTS assay (AID 1963587); note: nearly all actives have a fitted effect of over 30% in size; note: potency is the fitted concentration of half-maximal effect
Summary of the method: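 HTR2A-CHO cells, plated 18 h at 37 C/5% CO2, dye-loaded 1 h at 37 C; compounds in DMSO added by pin tool (agonist mode). Intracellular calcium flux read as kinetic fluorescence on FDSS over 2 min at 1 s intervals.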

[12] = target: Muscarinic acetylcholine receptor M1 (Homo sapiens) (UniProt P11229); test: Cholinergic receptor muscarinic 1 (CHRM1) small molecule antagonists, cell-based qHTS assay (AID 1963588); note: nearly all actives have a fitted effect of over 40% in size
Summary of the method: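 CHRM1-CHO calcium-flux assay, antagonist mode. Cells were seeded 18 h, dye-loaded 1 h at 37 C and given compound for 5 min at RT, then acetylcholine was added at 50nM. FDSS fluorescence was read 3 min; 15 concentrations, three runs.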

[13] = target: Muscarinic acetylcholine receptor M1 (Homo sapiens) (UniProt P11229); test: Cholinergic receptor muscarinic 1 (CHRM1) small molecule agonists, cell-based qHTS assay (AID 1963589); note: nearly all actives have a fitted effect of over 35% in size
Summary of the method: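 Human M1 in stable CHO line; 18 h plating, 1 h dye load 37 C; cpd added (agonist mode); Ca2+ fluorescence kinetic read, 1 s intervals; 15 conc, 3 runs.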

[14] = cAMP Responsive Elements (CRE) small molecule agonists, cell-based qHTS assay (AID 1963590); note: potency is the fitted concentration of half-maximal effect
Summary of the method: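 HEK 293T CRE-bla, 2,000 cells/well, 18 h preincubation 37 C/5% CO2; cpds (DMSO) pinned, 3 h; LiveBLAzer B/G FRET substrate, 2 h RT.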

[15] = cAMP Responsive Elements (CRE) small molecule antagonists, cell-based qHTS assay (AID 1963591; active = well fitted inhibition curve with a large enough effect in the signal ratio in the repeat runs, not every such curve was filed as active; the % refers to the signal ratio)
Summary of the method: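 Beta-lactamase reporter read by FRET substrate (LiveBLAzer B/G) after 2 h at room temperature. CRE-bla HEK293T cells had received compound plus 0.25 uM (final) NKH477 for 3 h at 37 °C.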

[16] = target: Beta-2 adrenergic receptor (Homo sapiens) (UniProt P07550); test: Adrenergic beta2 receptor (ADRB2) small molecule antagonists, cell-based qHTS assay (AID 1963592); note: series mostly up to about 92 µM; nearly all actives have a fitted effect of over 50% in size
Summary of the method: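 Cells (CHO, stable ADRB2 overexpression) incubated 18-20hr at 37C; compounds added from DMSO; agonist mix (1nM isoproterenol, 100uM IBMX, 25uM Ro-20-1724) added; 0.5hr RT; d2-cAMP and anti-cAMP-cryptate added; 1hr RT; 665/615 nm read.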

[17] = target: D(2) dopamine receptor (Homo sapiens) (UniProt P14416); test: Dopamine D2 receptor (DRD2) small molecule agonists, cell-based qHTS assay (AID 1963594); note: nearly all actives have a fitted effect of over 35% in size
Summary of the method: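 HEK293 cells stably expressing DRD2 were cultured 24 h at 37 C, then given Ro20-1724 (0.1 mM final) and compounds for 10 min at room temperature. NKH477 (200nM) was then added for 30 min. cAMP was read by HTRF.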

[18] = target: D(2) dopamine receptor (Homo sapiens) (UniProt P14416); test: Dopamine D2 receptor (DRD2) small molecule antagonists, cell-based qHTS assay (AID 1963595; active = well fitted inhibition curve with a large enough effect in the signal ratio in the repeat runs, with a control signal flat; the % refers to the signal ratio; note: potency is the fitted concentration of half-maximal effect)
Summary of the method: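 DRD2-HEK293; 0.1 mM Ro20-1724; cpd 10 min RT; NKH477 200 nM + quinpirole 12 nM, 30 min RT; HTRF cAMP (cAMP-d2/anti-cAMP cryptate), 665/620 nm ratio after 1 h.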

[19] = target: Beta-2 adrenergic receptor (Homo sapiens) (UniProt P07550); test: Adrenergic beta2 receptor (ADRB2) small molecule agonists, cell-based qHTS assay (AID 1963593);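 note: CHO cells stably overexpressing human ADRB2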
Summary of the method: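 CHO cells stably over-expressing ADRB2 were plated overnight at 37C, then dosed with compounds plus a stimulation mix containing 100uM IBMX and 25uM Ro-20-1724 for 0.5hr at room temperature. cAMP was measured by HTRF competition, 1hr.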

[20] = Nuclear factor erythroid 2-related factor 2/antioxidant responsive element (Nrf2/ARE) small molecule agonists: luciferase reporter gene qHTS assay in human keratinocytes (AID 1919969); note: nearly all actives have a fitted effect of over 35% in size; note: potency is the fitted concentration of half-maximal effect

Chain of D(2) dopamine receptor (Homo sapiens) (P14416 whole entry, looked up): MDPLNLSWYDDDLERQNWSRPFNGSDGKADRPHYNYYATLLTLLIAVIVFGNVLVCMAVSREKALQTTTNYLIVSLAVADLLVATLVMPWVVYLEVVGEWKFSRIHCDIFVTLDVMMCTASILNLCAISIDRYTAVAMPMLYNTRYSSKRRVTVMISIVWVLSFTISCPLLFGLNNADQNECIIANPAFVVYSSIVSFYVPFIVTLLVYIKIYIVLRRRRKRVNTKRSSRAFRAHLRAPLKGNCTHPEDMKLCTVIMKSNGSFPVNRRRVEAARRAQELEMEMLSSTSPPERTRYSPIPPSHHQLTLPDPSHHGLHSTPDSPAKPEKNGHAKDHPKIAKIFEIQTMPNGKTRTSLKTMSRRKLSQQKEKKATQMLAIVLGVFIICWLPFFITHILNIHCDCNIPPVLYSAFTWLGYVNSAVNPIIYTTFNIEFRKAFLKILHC
Chain of 5-hydroxytryptamine receptor 2A (Homo sapiens) (P28223 whole entry, looked up): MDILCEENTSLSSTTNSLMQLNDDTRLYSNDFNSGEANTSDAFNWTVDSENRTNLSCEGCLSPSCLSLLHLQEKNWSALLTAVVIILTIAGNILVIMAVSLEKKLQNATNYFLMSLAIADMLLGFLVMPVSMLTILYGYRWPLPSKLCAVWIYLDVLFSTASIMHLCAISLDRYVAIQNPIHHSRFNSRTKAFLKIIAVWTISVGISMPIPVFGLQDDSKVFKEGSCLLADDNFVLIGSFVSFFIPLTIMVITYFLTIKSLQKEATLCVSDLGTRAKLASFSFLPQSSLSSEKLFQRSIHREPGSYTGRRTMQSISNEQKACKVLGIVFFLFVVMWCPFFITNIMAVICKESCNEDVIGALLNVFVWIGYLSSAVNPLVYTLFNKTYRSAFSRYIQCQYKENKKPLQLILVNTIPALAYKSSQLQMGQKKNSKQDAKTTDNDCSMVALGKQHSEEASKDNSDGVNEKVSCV
Chain of Beta-2 adrenergic receptor (Homo sapiens) (P07550 whole entry, looked up): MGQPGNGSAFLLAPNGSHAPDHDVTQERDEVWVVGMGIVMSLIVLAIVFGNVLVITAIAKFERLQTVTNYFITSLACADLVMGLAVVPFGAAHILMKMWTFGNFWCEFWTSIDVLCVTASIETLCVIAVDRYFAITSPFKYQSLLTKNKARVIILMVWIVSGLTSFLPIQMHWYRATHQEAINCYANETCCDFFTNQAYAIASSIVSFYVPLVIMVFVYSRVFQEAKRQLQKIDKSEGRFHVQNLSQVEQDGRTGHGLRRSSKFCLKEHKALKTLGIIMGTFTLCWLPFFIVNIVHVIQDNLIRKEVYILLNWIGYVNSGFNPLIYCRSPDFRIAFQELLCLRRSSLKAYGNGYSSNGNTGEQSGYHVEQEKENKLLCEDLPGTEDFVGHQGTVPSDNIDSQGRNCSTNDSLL
Chain of Muscarinic acetylcholine receptor M1 (Homo sapiens) (P11229 whole entry, looked up): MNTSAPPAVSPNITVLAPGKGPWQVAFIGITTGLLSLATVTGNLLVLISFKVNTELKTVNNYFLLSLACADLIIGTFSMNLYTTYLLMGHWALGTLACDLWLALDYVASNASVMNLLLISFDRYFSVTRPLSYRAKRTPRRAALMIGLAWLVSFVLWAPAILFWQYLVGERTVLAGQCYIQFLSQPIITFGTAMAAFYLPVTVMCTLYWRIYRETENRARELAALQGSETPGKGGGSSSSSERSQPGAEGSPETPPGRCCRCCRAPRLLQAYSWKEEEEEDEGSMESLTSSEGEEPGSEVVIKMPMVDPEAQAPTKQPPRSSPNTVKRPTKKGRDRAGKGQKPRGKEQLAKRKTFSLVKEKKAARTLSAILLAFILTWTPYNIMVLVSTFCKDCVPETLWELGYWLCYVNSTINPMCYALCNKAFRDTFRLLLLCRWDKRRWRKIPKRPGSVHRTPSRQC
Chain of Gonadotropin-releasing hormone receptor (Homo sapiens) (P30968 whole entry, looked up): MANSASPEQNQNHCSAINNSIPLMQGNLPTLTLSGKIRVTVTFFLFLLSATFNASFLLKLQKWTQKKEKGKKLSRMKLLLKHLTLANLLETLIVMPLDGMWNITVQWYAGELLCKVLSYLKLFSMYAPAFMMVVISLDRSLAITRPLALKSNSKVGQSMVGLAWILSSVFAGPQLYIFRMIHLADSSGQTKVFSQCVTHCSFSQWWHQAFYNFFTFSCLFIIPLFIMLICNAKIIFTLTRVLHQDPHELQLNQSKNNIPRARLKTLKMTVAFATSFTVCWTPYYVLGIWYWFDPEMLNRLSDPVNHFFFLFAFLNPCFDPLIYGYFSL
Chain of KiSS-1 receptor (Homo sapiens) (Q969F8 whole entry, looked up): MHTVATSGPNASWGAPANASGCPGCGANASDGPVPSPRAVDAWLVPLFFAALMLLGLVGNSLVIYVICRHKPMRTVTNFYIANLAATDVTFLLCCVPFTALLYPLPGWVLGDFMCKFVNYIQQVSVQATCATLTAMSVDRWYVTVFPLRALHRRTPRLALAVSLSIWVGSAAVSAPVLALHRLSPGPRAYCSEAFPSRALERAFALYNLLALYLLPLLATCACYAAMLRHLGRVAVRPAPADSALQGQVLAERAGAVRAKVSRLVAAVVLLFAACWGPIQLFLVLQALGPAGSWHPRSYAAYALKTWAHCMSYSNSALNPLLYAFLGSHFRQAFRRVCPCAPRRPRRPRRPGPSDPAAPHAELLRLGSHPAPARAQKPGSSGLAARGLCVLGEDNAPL

| SMILES | Potency [1] | Potency [2] | Potency [3] | Potency [4] | Potency [5] | Potency [6] | Potency [7] | Potency [8] | Potency [9] | Potency [10] | Potency [11] | Potency [12] | Potency [13] | Potency [14] | Potency [15] | Potency [16] | Potency [17] | Potency [18] | Potency [19] | Potency [20] |
| --- | --- | --- | --- | --- | --- | --- | --- | --- | --- | --- | --- | --- | --- | --- | --- | --- | --- | --- | --- | --- |
| Clc1cc(Cl)c(-c2cc(Cl)c(Cl)cc2Cl)cc1Cl | inactive | inactive | inactive | inactive | inactive | inactive | inactive | inactive | inactive | inactive | inactive | inactive | inactive | inactive | inactive | inactive | inactive | inactive | – | – |
| N#CN | inactive | inactive | inactive | – | – | inactive | inactive | inactive | – | inactive | inactive | inactive | inactive | inactive | inactive | inactive | inactive | inactive | inactive | – |
| O=[N+]([O-])O.O=[N+]([O-])O.[Cd] | inactive | inactive | inactive | – | – | inactive | inactive | inactive | – | – | 38.9 µM (active) | inactive | inactive | inactive | – | inactive | – | – | – | – |
| CC1(C)CC/C(=C/c2ccc(Cl)cc2)C1(O)Cn1cncn1 (centres undefined) | inactive | inactive | inactive | inactive | inactive | inactive | inactive | – | – | – | – | inactive | – | – | – | – | – | inactive | – | – |
| c1ccc2c(c1)OCC(C1=NCCN1)O2 (centres undefined) | – | inactive | inactive | inactive | inactive | inactive | inactive | – | inactive | inactive | inactive | inactive | inactive | inactive | inactive | inactive | – | – | – | 23.7 µM (active) |
| COc1ccc(Cc2nccc3cc(OC)c(OC)cc23)cc1OC | inactive | inactive | inactive | inactive | inactive | inactive | inactive | inactive | – | – | – | – | – | 11.9 µM (active) | inactive | inactive | inactive | inactive | inactive | – |
| CCNS(=O)(=O)C(F)(F)C(F)(F)C(F)(F)C(F)(F)C(F)(F)C(F)(F)C(F)(F)C(F)(F)F | – | inactive | inactive | – | – | inactive | inactive | inactive | – | inactive | inactive | inactive | inactive | – | inactive | inactive | inactive | inactive | inactive | 58.5 µM (active) |
| CCCCC(O)(Cn1cncn1)c1ccc(Cl)cc1Cl (centres undefined) | – | – | inactive | inactive | inactive | inactive | – | – | – | inactive | – | inactive | inactive | – | – | – | inactive | – | – | inactive |
| C=CC(=O)OCCCCO | inactive | inactive | inactive | – | – | inactive | – | inactive | – | inactive | inactive | inactive | inactive | – | – | inactive | inactive | inactive | inactive | – |
| CCCCNP(N)(N)=S | inactive | inactive | inactive | inactive | inactive | inactive | inactive | inactive | inactive | inactive | inactive | inactive | – | inactive | inactive | inactive | inactive | inactive | – | – |
| CCC(C)c1cccc(C(C)CC)c1O (centres undefined) | inactive | inactive | inactive | inactive | inactive | inactive | – | inactive | inactive | – | inactive | – | inactive | – | – | inactive | inactive | – | – | – |
| CC[C@H]1C[C@@H]2C[C@H]3c4[nH]c5ccc(OC)cc5c4CCN(C2)[C@@H]13 | inactive | inactive | inactive | inactive | inactive | inactive | inactive | – | inactive | 0.293 µM (active) | inactive | inactive | inactive | – | – | – | inactive | inactive | – | – |
| BrC(Br)C(Br)(Br)Br | – | inactive | inactive | inactive | inactive | inactive | inactive | inactive | – | inactive | 55.3 µM (active) | inactive | inactive | – | – | inactive | inactive | inactive | – | inactive |
| CCOc1cc(Oc2ccc(C(F)(F)F)cc2Cl)ccc1[N+](=O)[O-] | inactive | inactive | inactive | inactive | inactive | inactive | inactive | inactive | inactive | inactive | inactive | inactive | inactive | – | inactive | inactive | inactive | inactive | – | – |
| c1cc[c]([Hg][c]2ccccc2)cc1 | inactive | inactive | inactive | inactive | inactive | – | – | – | – | inactive | – | inactive | inactive | – | – | – | inactive | 4.33 µM (active) | – | – |
| CCOP(=S)(OCC)Oc1cc(Cl)c(Br)cc1Cl | – | inactive | inactive | – | – | – | inactive | inactive | – | inactive | inactive | inactive | inactive | – | – | inactive | inactive | inactive | – | 61.1 µM (active) |
| S=C=Nc1ccccc1 | inactive | inactive | inactive | inactive | inactive | inactive | inactive | inactive | inactive | inactive | inactive | inactive | inactive | inactive | – | inactive | inactive | inactive | – | – |
